Results taken from PubChem BioAssay AID651957 (The Scripps Research Institute Molecular Screening Center, 2012).
About 620 (0.17%) of roughly 370,000 compounds were called active.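 How the source made its calls: active means inhibition above the mean inhibition of all tested compounds plus 3 SD, set per campaign (cut at about 52% in these data); inactive means the rest.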 This excerpt belongs to a sample that is enriched for actives.

What follows are molecules tested against Nuclear receptor coactivator 2 (Homo sapiens) (UniProt Q15596) (assay: inhibition of GAL4-SRC2 driven luciferase reporter, primary screen, SRC2 inhibitor project, cell-based, luminescence (AID 651957;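 further: 0% = DMSO treated cells and 100% = cells given Gossypol at 36 µM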)). Details: HEK293 GAL4-SRC2 luciferase reporter, at 9 µM, stronger effect = higher value.
Nuclear receptor coactivator 2 (Homo sapiens), sequence (Q15596 whole entry, looked up, the tested form may be a part): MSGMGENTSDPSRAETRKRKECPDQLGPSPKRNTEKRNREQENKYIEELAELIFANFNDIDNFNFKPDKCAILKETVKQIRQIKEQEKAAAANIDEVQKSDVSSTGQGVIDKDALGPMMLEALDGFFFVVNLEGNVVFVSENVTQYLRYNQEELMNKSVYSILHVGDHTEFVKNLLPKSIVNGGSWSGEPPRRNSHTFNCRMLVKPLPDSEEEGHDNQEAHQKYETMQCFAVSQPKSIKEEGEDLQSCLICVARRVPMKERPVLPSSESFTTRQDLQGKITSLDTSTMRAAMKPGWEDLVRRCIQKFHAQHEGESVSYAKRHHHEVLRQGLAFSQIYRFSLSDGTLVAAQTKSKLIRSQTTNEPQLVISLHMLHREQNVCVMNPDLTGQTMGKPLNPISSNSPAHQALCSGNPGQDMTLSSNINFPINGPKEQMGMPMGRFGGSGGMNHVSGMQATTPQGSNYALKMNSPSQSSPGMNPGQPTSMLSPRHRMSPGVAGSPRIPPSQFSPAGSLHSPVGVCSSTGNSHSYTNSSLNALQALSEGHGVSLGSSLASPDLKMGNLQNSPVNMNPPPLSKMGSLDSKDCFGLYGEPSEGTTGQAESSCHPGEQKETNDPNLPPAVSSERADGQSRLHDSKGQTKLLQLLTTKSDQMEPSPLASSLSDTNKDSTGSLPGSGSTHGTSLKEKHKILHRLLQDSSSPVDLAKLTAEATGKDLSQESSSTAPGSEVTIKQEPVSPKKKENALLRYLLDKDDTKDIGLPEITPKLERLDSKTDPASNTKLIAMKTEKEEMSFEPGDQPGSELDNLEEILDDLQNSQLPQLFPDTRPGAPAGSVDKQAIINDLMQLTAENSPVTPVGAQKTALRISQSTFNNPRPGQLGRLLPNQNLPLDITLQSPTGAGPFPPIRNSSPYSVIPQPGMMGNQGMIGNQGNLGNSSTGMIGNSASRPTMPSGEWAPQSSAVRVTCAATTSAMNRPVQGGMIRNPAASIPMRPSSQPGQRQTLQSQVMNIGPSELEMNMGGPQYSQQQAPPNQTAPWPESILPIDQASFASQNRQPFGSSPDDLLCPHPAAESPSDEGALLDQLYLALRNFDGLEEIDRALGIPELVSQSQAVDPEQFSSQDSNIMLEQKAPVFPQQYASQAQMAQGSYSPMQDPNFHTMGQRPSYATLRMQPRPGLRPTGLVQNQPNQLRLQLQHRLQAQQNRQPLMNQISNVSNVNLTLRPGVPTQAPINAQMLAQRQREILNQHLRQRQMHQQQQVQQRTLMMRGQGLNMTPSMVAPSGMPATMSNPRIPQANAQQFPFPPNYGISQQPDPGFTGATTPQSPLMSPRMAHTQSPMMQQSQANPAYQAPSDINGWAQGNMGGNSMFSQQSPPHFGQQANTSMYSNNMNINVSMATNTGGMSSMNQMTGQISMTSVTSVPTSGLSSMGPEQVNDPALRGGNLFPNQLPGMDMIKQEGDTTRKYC

Row | SMILES | inhibition
1 | Cc1ccc(-c2cn3cc(C)ccc3n2)cc1 | 72.6% (active)
2 | CC(C)CC1NC(=O)c2cc(Cl)ccc2-n2c1nc1ccccc1c2=O (stereo not given) | 5.29% (inactive)
3 | COc1ccc(/C=C2/SC(=O)N(CCCCCC(=O)Nc3ccccc3C(=O)O)C2=S)cc1 | 58.3% (active)
4 | c1csc(-c2nnc(SCc3nc4ccccc4[nH]3)o2)c1 | 4.24% (inactive)
5 | Cc1cccc(NC(=O)c2cc3c(C)nn(-c4ccccc4)c3s2)c1 | 0.27% (inactive)
6 | N#C/C(=C/c1ccc(Cl)cc1)NC(=O)c1ccccc1 | -29% (inactive)
7 | COc1ccc(S(=O)(=O)NCC(=O)NCc2cc(=O)n(C)c(=O)n2C)cc1F | -9.55% (inactive)
8 | CN(C)S(=O)(=O)c1ccc(NC(=O)COC(=O)Cn2[nH]c(=O)c3ccccc3c2=O)cc1 | 10.7% (inactive)
9 | CN(c1ccc2nc3ccccc3c(=O)n2n1)C1CCCCC1 | 72.1% (active)
10 | CC1(C)Cc2c(sc3nc(SCC(=O)NCc4ccccc4)n(-c4ccccc4)c(=O)c23)CS1 | -9.11% (inactive)
11 | CCC(C)CN1C(=O)CN(S(C)(=O)=O)CC1(C)C(=O)Nc1ccc2c(c1)OCCO2 (stereo not given) | -21.3% (inactive)
12 | O=C(CN1C(=O)c2ccccc2S1(=O)=O)N1CCc2ccccc21 | 73.3% (active)
13 | COCCC(=O)Nc1ccc2c(c1)CN(C(=O)CCOC)CC2 | 9.25% (inactive)
14 | CC(C)(C)C(c1nc2ccccc2[nH]1)n1c(Cc2csc3ccccc23)nc2ccccc21 (stereo not given) | -15% (inactive)
15 | Cc1sc2nc(SCC(=O)c3ccc(O)c(O)c3)n(Cc3ccco3)c(=O)c2c1C | 8.73% (inactive)
16 | CCOC(=O)CN(C(=O)COc1nc(C)cc(C)c1C#N)c1ccc(Cl)cc1 | -18% (inactive)
17 | C=CCOc1ccc(/C=C2\SC(=S)N(CCC(=O)O)C2=O)cc1 | 85.7% (active)
18 | CCCCCCCCN1C(=O)[C@@H](CC(=O)NCCCC)C[C@@]2(C(=O)OC)C1=C[C@H](C(C)(C)C)O[C@@H]2C | -9.63% (inactive)
19 | COc1cccc(NC(=O)C2(C)CCN2Cc2ccccc2Cl)c1 (stereo not given) | -0.04% (inactive)
20 | Cc1ccccc1CN1CCCCC(NC(=O)c2cccc(C#N)c2)C1=O (stereo not given) | -18.3% (inactive)
21 | Cc1cc(C(=O)COC(=O)CNC(=O)c2ccc(F)cc2)c(C)n1Cc1ccco1 | -4.87% (inactive)
22 | COC(=O)C1=C(C)N(Cc2cccc(C(F)(F)F)c2)C(=NCc2ccccc2)NC1c1ccc(Cl)cc1 (stereo not given) | -0.5% (inactive)
23 | COc1ccc(NC(=O)CN2C(=O)CSC2=O)cc1 | -15.1% (inactive)

Row | SMILES | inhibition
24 | N#CCC[C@H]1CC[C@]2(CCCN(Cc3ccc(Cl)cc3)C2)O1 | 7.54% (inactive)
25 | Cc1noc(C)c1NC(=O)Nc1ccc2c(c1)C(=O)N([C@H](C)CO)C[C@H](C)[C@H](CN(C)Cc1ccncc1)OCCCC[C@@H](C)O2 | 5.48% (inactive)
26 | O=C1N=C2SCCN2/C1=C\c1c(Cl)cccc1Cl | 4.12% (inactive)
27 | O=C(CN1CCN(c2ccc(O)cc2)CC1)NC1CCCc2ccccc21 (stereo not given) | 0.42% (inactive)
28 | CN(c1ccc(OCC(=O)OCC(=O)Nc2cccc([N+](=O)[O-])c2)cc1)S(=O)(=O)c1ccc(F)cc1 | 5.05% (inactive)
29 | C[C@@H]1ON(C)[C@H]2C[C@H]3c4[nH]c5cccc(-c6ccc7c(c6)OCO7)c5c4CCN3C[C@@H]12 | -21% (inactive)
30 | Cc1ccc(-n2c(SCC(=O)Nc3ccc(S(=O)(=O)Nc4nccs4)cc3)nnc2-c2ccccn2)cc1 | 9.13% (inactive)
31 | C=CCn1c(C)cc(C2=NNC(=NCC)SC2)c1C | 84.4% (active)
32 | COc1ccc2cc(C(=O)O)n(CC(=O)c3ccccc3)c2c1 | -12.1% (inactive)
33 | Cc1c(C(C)c2ccccc2O)[nH]c2ccccc12 (stereo not given) | -18.6% (inactive)
34 | CCOC(=O)[C@]12CCCC3=C1N(CCC3)C(=O)[C@@H](CC(=O)N1CCSCC1)C2 | 12.6% (inactive)
35 | CCC(C)(C)c1ccc(Oc2ccc(NC(=O)COC(=O)C3=COCCO3)cc2)cc1 | 56.6% (active)
36 | O=C(OC12CCCN(C1)/C(=C/c1ccccc1)C2)c1ccco1 (stereo not given) | 9.76% (inactive)
37 | CCOC(=O)C1=C(c2ccc(OC)cc2)C(=O)c2ccccc2C1=O | 73.8% (active)
38 | COC(=O)C1=C(C)N(Cc2cccc(C(F)(F)F)c2)C(=NCc2cccc(C(F)(F)F)c2)NC1c1ccccc1C(F)(F)F (stereo not given) | -30.7% (inactive)
39 | COc1ccc(Nc2ncnc3ccc(Br)cc23)c(OC)c1 | 86.6% (active)
40 | COc1cccc(CN2CCN(Cc3ccc4cccc(F)c4n3)CC2CCO)c1 (stereo not given) | -4.49% (inactive)
41 | CCCOc1ccc(F)cc1-c1cc(C(=O)Nc2ccc(F)cc2)[nH]n1 | 0.04% (inactive)
42 | C=CC1C(OC2OC(CO)C(O)C(O)C2O)OC=C(C(=O)OC)C1CC1CC(=O)CC(CC(=O)CCc2ccc(O)cc2)O1 (stereo not given) | -3.45% (inactive)
43 | COc1ccc2c(c1)CN1CN(CCc3ccccc3)S(=O)(=O)CC21 (stereo not given) | 5.4% (inactive)
44 | CCC(CO)Nc1cccc2c1S(=O)(=O)N(Cc1cn(Cc3ccccc3C(F)(F)F)nn1)Cc1ccccc1O2 (stereo not given) | -19.2% (inactive)
45 | CC(=O)Nc1ccc(NC(=O)COC(=O)C2CCC(C(C)(C)C)CC2)cc1 (stereo not given) | -24.4% (inactive)
46 | Clc1ccc(C(Cn2ccnc2)OCc2ccsc2Cl)c(Cl)c1 (stereo not given) | 7.22% (inactive)

Row | SMILES | inhibition
47 | COc1ccc(S(=O)(=O)Nc2ccc(F)cc2)c(C)c1C | -27.1% (inactive)
48 | Cc1ccc(NC(=O)Nc2cc(C)nn2-c2ccccc2)cc1 | -32.3% (inactive)
49 | CC(C)(C)c1ccc(Oc2ccc(N)cc2)cc1 | 92% (active)
50 | COc1cc(SC)ccc1C(=O)Nc1nc(C)cs1 | 73.4% (active)
51 | O=C(NCc1nnc(SCC(=O)N2CCCCCC2)o1)c1ccc(F)cc1 | -14.4% (inactive)
52 | CC1(C)CC2CC(C)(CN2c2ncnc3ccc(Br)cc23)C1 (stereo not given) | 17.4% (inactive)
53 | CC(C)(C)c1ccc(CSc2nnc(-c3cccs3)o2)cc1 | -21.4% (inactive)
54 | COc1ccc(-n2c(SCC(=O)Nc3ccc(C)c(Cl)c3)nc3ccccc3c2=O)cc1 | -1.63% (inactive)
55 | Cc1ccc(-n2c(SCC(=O)Nc3cccc4ccccc34)nnc2-c2ccco2)cc1 | -19.3% (inactive)
56 | Clc1ccc(Cl)c(Oc2ccc(Oc3nc(Cl)ccc3Cl)cc2)n1 | -10% (inactive)
57 | O=C(OC12CC3CC(CC(C3)C1)C2)c1ccc(NCc2cc(O)ccc2O)cc1 | 84.2% (active)
58 | Cc1noc(C)c1S(=O)(=O)N(C)C[C@H]1OCCCC[C@@H](C)Oc2ccc(NC(=O)CCCN(C)C)cc2C(=O)N([C@H](C)CO)C[C@@H]1C | -6.35% (inactive)
59 | COC(=O)[C@]12C[C@H](CC(=O)NCc3cccc(C(F)(F)F)c3)C(=O)N(Cc3ccc4c(c3)OCO4)C1=C[C@H](COCc1ccccc1)O[C@@H]2C | 4.24% (inactive)
60 | COCCn1c(C)cc(C(=O)COC(=O)CNC(=O)c2ccco2)c1C | -9.66% (inactive)
61 | CCOC(=O)[C@@]12CN(C(=O)OC(C)(C)C)CC=C1N(Cc1ccc(OC)cc1)C(=O)[C@H]2CC(=O)NCc1ccc(OC)c(OC)c1 | -4.35% (inactive)
62 | COc1ccc(N2CCN(CCNS(=O)(=O)c3ccc([N+](=O)[O-])cc3)CC2)cc1 | 9.36% (inactive)
63 | O=C(Nc1ccc(N2CCCCC2)cc1)c1cc(S(=O)(=O)N2CCOCC2)ccc1F | 10.1% (inactive)
64 | C=CCN=C1NC(c2cccc(C(F)(F)F)c2)C(C(=O)OC)=C(C)N1C (stereo not given) | -11.9% (inactive)
65 | Cc1cccc(NC(=O)c2nc(S(=O)(=O)Cc3ccccc3)ncc2Cl)c1 | 64.1% (active)
66 | CC(CCN1CCC(C(O)(c2ccccc2)c2ccccc2)CC1)Oc1ccc(Cl)cc1 (stereo not given) | -21.2% (inactive)
67 | COC[C@@H]1CCCN1c1ccc2c(c1)O[C@H](C)CCN(C1CC1)S2(=O)=O | 14.3% (inactive)
68 | COc1ccc(C(=O)Nc2ccccc2C(=O)N/N=C/c2ccc(O)c(OC)c2)cc1 | 55% (active)
69 | C[C@H](NC(=O)C1CC(=O)N(c2ccc3c(c2)OCO3)C1)C(=O)NCc1ccco1 (stereo not given in full) | -21.3% (inactive)

Row | SMILES | inhibition
70 | CCOC(=O)c1ccccc1NS(=O)(=O)c1c(C)nc2sccn2c1=O | -4.6% (inactive)
71 | CCCC[C@H]1C2CC(OC(=O)NCc3ccccc3)C(C2)[C@H]2CCCCN21 (stereo not given in full) | -8.24% (inactive)
72 | CC1=CC(C)(C)Nc2ccc(OC(=O)CN3C(=O)C4CCCCC4C3=O)cc21 (stereo not given) | 52.7% (active)
73 | O=C(COC(=O)c1cnccn1)Nc1ccc(Cl)cc1C(F)(F)F | -47.6% (inactive)
74 | O=C(NC1Cc2ccccc2C1)c1cc(COc2cccc(C(F)(F)F)c2)on1 | 11.1% (inactive)
75 | COc1ccc(N2c3ccccc3CN(Cc3ccccc3)[C@@H](C)[C@H]2Cc2ccc(-c3ccccc3)cc2)cc1 | -9.73% (inactive)
76 | C[C@H]1CCC/C=C/C(=O)c2c(O)cc(O)cc2CC(=O)O1 | 64.6% (active)
77 | Cc1ccsc1C(=O)OCC(=O)c1cc(C)n(CC2CCCO2)c1C (stereo not given) | 73.2% (active)
78 | O=C(NCc1ccc2c(c1)OCO2)c1cc2c(s1)CS(=O)(=O)C2 | 13.1% (inactive)
79 | Cc1ccc(C(=O)N(Cc2ccccn2)CC2CCCO2)cc1 (stereo not given) | -16.2% (inactive)
80 | OCCCNc1nccc(-c2cc(Nc3cccc(Cl)c3)ncn2)n1 | 56.3% (active)
81 | CN(C)[C@H]1CCN(c2cccc3c2S(=O)(=O)N2CC[C@H](C2)O3)C1 | -9.6% (inactive)
82 | COCc1[nH]nc2c1C(c1ccccc1)N(c1ccccc1)C2=O (stereo not given) | 13.8% (inactive)
83 | CCCCn1c(N)c(N(Cc2ccccc2OC)C(=O)COc2cc(C)ccc2Cl)c(=O)[nH]c1=O | -2.7% (inactive)
84 | NNC(=O)C1CC(O)CN1S(=O)(=O)c1ccc(Cl)cc1 (stereo not given) | 23.4% (inactive)
85 | Cc1cc(OCCCC(=O)NCCN2C(=O)S/C(=C\c3cccnc3)C2=O)ccc1Cl | -14.1% (inactive)
86 | Cc1ccc(CS(=O)(=O)c2ncc(Cl)c(C(=O)Nc3nnc(C)s3)n2)cc1 | 64% (active)
87 | CCOc1ccc(NC(=O)COC(=O)C2CCC(=O)N2)c([N+](=O)[O-])c1 (stereo not given) | -12.2% (inactive)
88 | COc1cccc(NC(=O)N(C)C[C@@H]2OCc3cn(nn3)CCCC(=O)N([C@@H](C)CO)C[C@H]2C)c1 | -2.21% (inactive)
89 | CCOC(=O)C1=C(CC)Nc2ccccc2N=C1N | 12.5% (inactive)
90 | CC(C)(C)OC(=O)NCc1cc(F)ccc1/C=C/S(=O)(=O)NCCc1ccccc1 | 4.87% (inactive)
